Structures can show the parent of a compound that is named as a salt. ± gives the standard deviation of the averaged measurements.
Legend:
[1] = system: E18 rat cortical neuron-glia co-culture; test: fiber score / MBP score (myelination specific beyond OL differentiation) (ratio); higher = more myelination-specific MBP alignment; details: treatment time: 8 days (DIV5-DIV13)
Outline: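 Papain-dissociated primary E18 rat cortical co-cultures, plated at 20,000 cells/well on poly-d-lysine/laminin 96-well plates, were exposed to library compounds at 1 or 5 µM in myelination medium between DIV5 and DIV13. Following fixation in 4 % paraformaldehyde, cultures were stained for MBP, Olig2 and DAPI, and four 10X fields per well were analysed in duplicate wells. Values are the ratio of fiber score (continuous MBP fiber length per Olig2+ nucleus) to MBP score (thresholded MBP area × intensity per Olig2+ nucleus).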

[2] = system: E18 rat cortical neuron-glia co-culture; test: myelination (MBP fiber length per Olig2+ nucleus), % of 1 µM DAPT response (DMSO = 0) (% of DAPT); higher = more myelination, active = 50 or more; details: treatment time: 8 days (DIV5-DIV13)
Outline: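 Myelination, expressed as continuous straight MBP fiber length per Olig2+ nucleus, was normalised to 0.1 % DMSO as 0 and a 1 µM positive control as 100. The cultures were primary E18 rat cortical co-cultures dissociated with papain and plated at 20,000 cells/well on poly-d-lysine/laminin-coated 96-well plates. They received library compounds at 1 or 5 µM in myelination medium between DIV5 and DIV13. Analysis covered four 10X fields per well in duplicate wells after 4 % paraformaldehyde fixation and immunostaining for MBP and Olig2 with DAPI.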

| SMILES | fiber score / MBP score ([1]; 1 µM) | fiber score / MBP score ([1]; 5 µM) | myelination ([2]; 1 µM) | myelination ([2]; 5 µM) |
| --- | --- | --- | --- | --- |
| COc1ccc(OC)c(C(O)CNC(=O)CN)c1 (stereo unspecified) [Midodrine] | 0.492 | 0.885 | -19.2 (inactive) | -8.37 (inactive) |
| Cc1cccc(C)c1OCC(C)N (stereo unspecified) [Mexiletine] | 0.887 | 0.965 | 8.19 (inactive) | 8.07 (inactive) |
| CC(Cc1ccccc1)(NC(=O)CN)c1ccccc1 (stereo unspecified) [Remacemide] | 0.793 | 0.749 | -12.4 (inactive) | -7.33 (inactive) |
| COC(=O)C1=C(C)NC(C)=C(C(=O)OC2CCCN(Cc3ccccc3)C2)C1c1cccc([N+](=O)[O-])c1 (stereo unspecified) [Benidipine] | 0.524 | 0.892 | -35.3 (inactive) | -63 (inactive) |
| CCN(CC)CC(=O)Nc1c(C)cccc1C [Lidocaine] | 0.745 | 0.698 | -26.3 (inactive) | -24.5 (inactive) |
| CNCCCC12CCC(c3ccccc31)c1ccccc12 [Maprotiline] | 0.656 | 0.581 | -27.8 (inactive) | -25.1 (inactive) |
| COc1cc(OC)c(C(=O)CCCN2CCCC2)c(OC)c1 [Buflomedil] | 0.901 | 0.768 | -13.2 (inactive) | -13.3 (inactive) |
| CC(C)OC(=O)C(C)(C)Oc1ccc(C(=O)c2ccc(Cl)cc2)cc1 [Fenofibrate] | 0.901 | 0.661 | -0.815 (inactive) | 21.8 (inactive) |
| C=CC1=C(C(=O)O)N2C(=O)[C@@H](NC(=O)/C(=N\O)c3csc(N)n3)[C@H]2SC1 [Cefdinir] | 0.926 | 0.824 | 1.23 (inactive) | -0.0683 (inactive) |
| CC1(C)C[C@@H]1C(=O)N/C(=C\CCCCSC[C@H](N)C(=O)O)C(=O)O [Cilastatin] | 0.833 | 0.756 | -11.5 (inactive) | -15.2 (inactive) |
| CCN(CC)CCNC(=O)c1ccc(N)cc1 [Procainamide] | 0.82 | 1.19 | -8.23 (inactive) | 4.78 (inactive) |
| CC(=O)NC[C@H]1CN(c2ccc(N3CCOCC3)c(F)c2)C(=O)O1 [linezolid] | 0.899 | 0.929 | -7.33 (inactive) | 0.414 (inactive) |
| CCCNCC(O)COc1ccccc1C(=O)CCc1ccccc1 (stereo unspecified) [Propafenone] | 0.873 | 0.376 | -1.52 (inactive) | -22.4 (inactive) |
| c1cnc(N2CCN(Cc3ccc4c(c3)OCO4)CC2)nc1 [Piribedil] | 0.774 | 0.712 | -24.5 (inactive) | -35.6 (inactive) |
| OCCOCCN1CCN(C(c2ccccc2)c2ccc(Cl)cc2)CC1 (stereo unspecified) [Hydroxyzine pamoate salt] | 0.154 | 0.28 | -6.65 (inactive) | -24.4 (inactive) |
| Cc1ccc(N(CC2=NCCN2)c2cccc(O)c2)cc1 [Phentolamine] | 0.701 | 0.56 | -21.8 (inactive) | -26.1 (inactive) |
| Nc1ccn([C@@H]2CS[C@H](CO)O2)c(=O)n1 [Lamivudine] | 0.832 ± 0.033 | 0.619 ± 0.073 | -7.54 (inactive) | -12.3 (inactive) |
| O=C(O)Cc1ccccc1Nc1c(Cl)cccc1Cl [Diclofenac] | 0.824 | 0.883 | -25.4 (inactive) | -15.6 (inactive) |
| CC(C)C[C@H](NC(=O)[C@@H](COC(C)(C)C)NC(=O)[C@H](Cc1ccc(O)cc1)NC(=O)[C@H](CO)NC(=O)[C@H](Cc1c[nH]c2ccccc12)NC(=O)[C@H](Cc1cnc[nH]1)NC(=O)[C@@H]1CCC(=O)N1)C(=O)N[C@@H](CCCNC(=N)N)C(=O)N1CCC[C@H]1C(=O)NNC(N)=O [Goserelin] | 0.788 | 0.867 | -8.02 (inactive) | -4.2 (inactive) |
| CC(COc1ccccc1Cc1ccccc1)N1CCCCC1 (stereo unspecified) [Benproperine] | 0.726 | 0.819 | -8.06 (inactive) | -4.27 (inactive) |
| COc1cc2nc(N3CCN(C(=O)c4ccco4)CC3)nc(N)c2cc1OC [Prazosin] | 0.568 | 1 | -38.1 (inactive) | 3.87 (inactive) |
| O=C1NC(=O)C(c2ccccc2)(c2ccccc2)N1 [Phenytoin] | 0.39 | 0.762 | -17.5 (inactive) | -20.9 (inactive) |
| O=C(O[C@H]1[C@H](Oc2ccccc2COC(=O)C2(O)C=CCCC2=O)O[C@H](CO)[C@@H](O)[C@@H]1O)c1ccccc1 (stereo partly specified) [Tremulacin] | 0.746 | 2.76 | -11.2 (inactive) | 30.4 (inactive) |
| O=C1CC2(CCCC2)CC(=O)N1CCCCN1CCN(c2ncccn2)CC1 [Buspirone] | 0.713 | 0.313 | -14.9 (inactive) | -34 (inactive) |
| C[C@H](N[C@@H](CCc1ccccc1)C(=O)O)C(=O)N1CCC[C@H]1C(=O)O [Enalaprilat] | 0.936 | 0.731 | -2.57 (inactive) | -9.9 (inactive) |

| SMILES | fiber score / MBP score ([1]; 1 µM) | fiber score / MBP score ([1]; 5 µM) | myelination ([2]; 1 µM) | myelination ([2]; 5 µM) |
| --- | --- | --- | --- | --- |
| CC(=O)S[C@@H]1CC2=CC(=O)CC[C@]2(C)[C@H]2CC[C@@]3(C)[C@@H](CC[C@@]34CCC(=O)O4)[C@H]12 [Spironolactone] | 0.765 | 1.22 | -5.5 (inactive) | 6.33 (inactive) |
| CN/C(=N\CCSCc1nc[nH]c1C)NC#N [Cimetidine] | 0.731 | 0.823 | -12.1 (inactive) | -6.66 (inactive) |
| CN(C)[C@@H]1C(O)=C(C(=O)NCN2CCCC2)C(=O)[C@@]2(O)C(O)=C3C(=O)c4c(O)cccc4[C@@](C)(O)[C@H]3C[C@@H]12 [Rolitetracycline] | 0.779 | 0.832 | -9.77 (inactive) | -5.55 (inactive) |
| OCCN1C[C@H](O)[C@@H](O)[C@H](O)[C@H]1CO [Miglitol] | 0.881 | 0.788 | -7.81 (inactive) | -16.8 (inactive) |
| Clc1ccc2c(c1)C(N1CCNCC1)=Nc1ccccc1O2 [Amoxapine] | 1.09 | 0.185 | 0.685 (inactive) | -23.6 (inactive) |
| OCc1cc(C(O)CNCCCCCCOCCCCc2ccccc2)ccc1O (stereo unspecified) [Salmeterol] | 0.225 | 0.0809 | -29.9 (inactive) | -37.6 (inactive) |
| OC(c1cc(C(F)(F)F)nc2c(C(F)(F)F)cccc12)C1CCCCN1 (stereo unspecified) [Mefloquine] | 0.726 | 0.574 | -11.1 (inactive) | -31.7 (inactive) |
| O=c1n(CCCN2CCN(c3cccc(Cl)c3)CC2)nc2ccccn12 [Trazodone] | 0.819 | 0.5 | -42.9 (inactive) | -62.2 (inactive) |
| C[C@H]1O[C@@H](O[C@H]2[C@@H](O)C[C@H](O[C@H]3[C@@H](O)C[C@H](O[C@H]4CC[C@@]5(C)[C@H](CC[C@@H]6[C@@H]5C[C@@H](O)[C@]5(C)[C@@H](C7=CC(=O)OC7)CC[C@]65O)C4)O[C@@H]3C)O[C@@H]2C)C[C@H](O)[C@@H]1O [Digoxin] | 1.37 | 1.46 | 34 (inactive) | 68.2 |
| O=C1CN(/N=C/c2ccc([N+](=O)[O-])o2)C(=O)N1 [Nitrofurantoin] | 0.819 | 1.79 | -1.03 (inactive) | 44 (inactive) |
| O=C(O)c1cc(/N=N/c2ccc(S(=O)(=O)Nc3ccccn3)cc2)ccc1O [Sulfasalazine] | 0.823 | 1.17 | -11.7 (inactive) | 1.71 (inactive) |
| CCOc1cc(CC(=O)N[C@@H](CC(C)C)c2ccccc2N2CCCCC2)ccc1C(=O)O [Repaglinide] | 0.81 | 1.19 | -8.93 (inactive) | 2.54 (inactive) |
| CN(CCO)CC(O)Cn1cnc2c1c(=O)n(C)c(=O)n2C (stereo unspecified) [Jupal] | 0.827 | 0.635 | -7.05 (inactive) | -10.5 (inactive) |
| C[C@H](CCC(=O)O)[C@H]1CC[C@H]2[C@@H]3[C@H](O)C[C@@H]4C[C@H](O)CC[C@]4(C)[C@H]3CC[C@]12C [Chenodeoxycholic Acid] | 0.861 | 0.787 | -8.08 (inactive) | -12 (inactive) |
| CCN(CC)CC1CCCCN1CC(=O)N1c2ccccc2C(=O)Nc2cccnc21 (stereo unspecified) [Otenzepad] | 0.774 | 0.692 | -9.61 (inactive) | -15.6 (inactive) |
| CN(C)CCc1c[nH]c2ccc(C[C@H]3COC(=O)N3)cc12 [Zolmitriptan] | 0.791 | 0.785 | -9.2 (inactive) | -14.6 (inactive) |
| CCCCC(=O)N(Cc1ccc(-c2ccccc2-c2nnn[nH]2)cc1)[C@H](C(=O)O)C(C)C [Valsartan] | 0.885 | 0.655 | -7.17 (inactive) | -17.4 (inactive) |
| N[C@@H]1CONC1=O [Cycloserine] | 0.562 ± 0.18 | 0.637 | -22.5 (inactive) | -32.4 (inactive) |
| O=C(O)/C=C/c1ccc(Cn2ccnc2)cc1 [Ozagrel] | 0.768 | 1.11 | -6.75 (inactive) | -0.768 (inactive) |
| Cc1[nH]cnc1CN1CCc2c(c3ccccc3n2C)C1=O [Alosetron] | 0.768 | 0.974 | -18.2 (inactive) | -2.39 (inactive) |
| CC(N)C12CC3CC(CC(C3)C1)C2 (stereo unspecified) [Rimantadine] | 0.962 | 0.737 | 28.7 (inactive) | 62.2 |
| CCc1nn(CCCN2CCN(c3cccc(Cl)c3)CC2)c(=O)n1CCOc1ccccc1 [Nefazodone] | 0.932 | 0.76 | 2.86 (inactive) | 2 (inactive) |
| CN[C@@H]1[C@H](O)[C@H](NC)[C@H]2O[C@@]3(O)C(=O)C[C@@H](C)O[C@H]3O[C@@H]2[C@H]1O [Spectinomycin] | 0.923 | 1.03 | -3.04 (inactive) | -4.31 (inactive) |
| CN(C)[C@@H]1C(O)=C(C(N)=O)C(=O)[C@@]2(O)C(O)=C3C(=O)c4c(O)ccc(Cl)c4[C@@H](O)[C@H]3C[C@@H]12 [Demeclocycline] | 0.946 | 0.666 | -3.29 (inactive) | -12.1 (inactive) |

Reference: the supplement of paper PMC4840960
